For 37 molecules, growth results are on record in PubChem BioAssay (NCI).

Each structure is given as a SMILES string. This is part of a sample that, as a whole, favours compounds with a hit. Of some 83,000 tested, about 20% had one in any assay.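 Method: cells in 96-well plates; compound added at one concentration; 48 h incubation; percent growth measured; values under 10 scored active.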 Calls of active or inactive are those of the source.

The subject of one assay is NCI-H522 lung. The assay is described as follows: NCI-60 one-dose screen, 48 h (100 = growth as untreated, 0 = no growth, -100 = all killed). The conditions noted are these: 10 µM unless noted.
Consider `COc1ccc(-c2ccc(SCC(=O)NCCc3ccc(S(N)(=O)=O)cc3)nn2)cc1`, for which the growth was 70% (inactive).

For the molecule `O=C(CCN1C(=O)/C(=C/c2ccc(F)cc2)SC1=S)N1CCOCC1`, the growth was -79% (active).

As for `Cc1cc2nc3c4ccccc4n(CC4=NCCN4)c3nc2cc1C`, the growth is 2.32% (active).

For `Cc1ccc(C(=O)NN2C(=O)/C(=C/C=C/c3ccc([N+](=O)[O-])o3)SC2=S)cc1`, the growth is -90.7% (active).

Take `Cc1cc2nc3c([nH]c2cc1C)c1ccc(=O)cc1n3CCN(C)C`: the growth is 19.8% (inactive).

In the case of `N/C(=N\c1nc2ccccc2s1)NC(=O)Nc1c(Cl)cccc1Cl`, the growth is -19.3% (active).

With `Brc1ccc(-c2n(Cc3ccc4ccccc4c3)c(-c3ccccc3)c(-c3ccccc3)[n+]2Cc2ccc3ccccc3c2)cc1`, the growth is -90.9% (active).

In the case of `C=C1CC[C@@H]2[C@]3(C)COC(c4cn[nH]c4-c4ccc(Br)cc4)O[C@@H]3CC[C@@]2(C)[C@@H]1C/C=C1/C(=O)OCC1O` (some centres not stated), the growth was -57.5% (active).

Consider `COc1ccc(-c2nc3cc(C)ccc3n2CC(=O)N=Nc2c(O)[nH]c3ccc(Br)cc23)cc1`, for which the growth is 25% (inactive).

Turning to `CC12CC[C@@H]3[C@]4(C)COC(c5cn[nH]c5-c5cccc(Br)c5)O[C@@H]4CC[C@@]3(C)[C@@H]1CC(C1=CCOC1=O)O2` (some centres not stated), the growth is 24.9% (inactive).

For `COc1c(F)ccc(C(=O)Nc2ccc3nc(NC(=O)C4CCCN(S(=O)(=O)c5ccc(C#N)cc5)C4)sc3c2)c1F` (configuration not stated), the growth is 85.7% (inactive).

As to `COc1ccc2c(c1)c(-c1cc3nc(-c4cn(C)c5ncccc45)cc(N)n3n1)cn2C`, the growth was -78.4% (active).

Consider `CC(=O)c1cc(C(=O)c2ccccc2)n2c1ccc1ccccc12`, for which the growth was 97.4% (inactive).

On to `COc1ccc2[nH]c(=O)c(CSc3nccc(-c4ccc(OC)c(OC)c4)n3)cc2c1`, for which the growth was -17.4% (active).

For the molecule `COc1ccc(NC(=O)Cn2c3c(sc2=O)[C@H]2[C@@H](O)[C@@H](O)[C@H](O)[C@@H]2CS3)cc1`, the growth is 94.2% (inactive).

For the molecule `C=C1CCC2C3(C)COC(c4cccs4)OC3CCC2(C)C1CC(Sc1ccccc1)C1=CCOC1=O` (configuration not stated), the growth was 65.5% (inactive).

Regarding `CC1CN(c2oc(-c3ccc([N+](=O)[O-])cc3)nc2C#N)CC(C)O1` (configuration not stated), the growth was 100% (inactive).

For `Cc1occc1C(=O)NN1C(=O)/C(=C/C=C/c2ccc([N+](=O)[O-])o2)SC1=S`, the growth is -91.5% (active).

`N=C1N=C(SCc2nc3ccccc3[nH]2)NC(=O)/C1=C/c1ccc(Cl)cc1`: the growth is 92.7% (inactive).

Regarding `O=C(NN1C(=O)/C(=C/C=C/c2ccc([N+](=O)[O-])o2)SC1=S)c1ccccc1O`, the growth is -90.7% (active).

As for `COc1ccc(-c2nc3cc(C)ccc3n2CC(=O)N=Nc2c(O)[nH]c3ccc(Cl)cc23)cc1`, the growth is 14.9% (inactive).

`COC1=C[C@]23CCC(=O)N2CCc2cc4c(cc2[C@@H]3[C@@H]1OC(=O)[C@H](C)O)OCO4`: the growth was -48.1% (active).

Turning to `Cc1sc2c(c1C)C(c1ccc(Cl)cc1)=N[C@@H](CC(=O)NCCCCCNC(=O)COc1ccc(C3CCC(=O)NC3=O)cc1)c1nnc(C)n1-2` (some centres not stated), the growth is 3.85% (active).

For `N/C(=N\c1nc2ccccc2s1)NC(=O)Nc1ccc(Cl)cc1Cl`, the growth was -78.6% (active).

For `CC1=C(C#N)C2=NNCC(c3ccccc3)=NN2C(c2ccccc2)=C1`, the growth is 93.7% (inactive).

The next assay has as its system A549/ATCC NSCLC. The assay is described as above. The conditions noted are these: 10 µM unless noted.
Take `CCCSc1nc(Nc2ccc(S(N)(=O)=O)cc2)c(C#N)c(-c2ccc(Cl)cc2)n1`: the growth is 16.3% (inactive).

For `CCCCSc1nc(Nc2ccc(S(N)(=O)=O)cc2)c(C#N)c(-c2ccc(Cl)cc2)n1`, the growth is 1.68% (active).

As for `Cn1cc(-c2cc3nc(-c4cn(C)c5ncccc45)cc(N)n3n2)c2ccccc21`, the growth is 15.2% (inactive).

On to `Cc1ccc(C2=NN(c3nc(-c4cc5ccccc5oc4=O)cs3)C(c3ccc(C)cc3)C2)cc1` (configuration not stated), for which the growth was 109% (inactive).

As to `Cc1ccc2c(c1)nc(-c1ccccc1)n2CC(=O)N=Nc1c(O)[nH]c2ccc(Br)cc12`, the growth was -45.4% (active).

Take `O=C(Cn1nc(-c2ccccc2)ccc1=O)N/N=C/c1ccc(N2CCOCC2)cc1`: the growth is 94.9% (inactive).

As for `O=C(NN1C(=O)/C(=C/C=C/c2ccc([N+](=O)[O-])o2)SC1=S)c1ccc(Cl)cc1`, the growth was -86.7% (active).

On to `CCCCSc1nc(Nc2ccc(S(N)(=O)=O)cc2)c(C#N)c(-c2cc(OC)c(OC)c(OC)c2)n1`, for which the growth is 32.2% (inactive).

`COc1cc2c3c(n(CCCN4CCC[C@@H]4CO)c(=O)c2cc1OC)-c1cc2c(cc1C3=O)OCO2`: the growth was -83.3% (active).

For the molecule `Cn1cc(-c2cc(N)n3nc(-c4cn(C)c5ncc(Br)cc45)cc3n2)c2cc(Br)cnc21`, the growth was -22.3% (active).

Take `Cn1cc(-c2cc(N)n3nc(-c4c[nH]c5ccccc45)cc3n2)c2cccnc21`: the growth was 51.7% (inactive).

As for `CN(C)c1nc(NCCNS(=O)(=O)c2ccc(C3=Nc4c(N)nc(N)nc4NC(c4ccccc4)C3)cc2)nc(Nc2ccc(F)cc2)n1` (configuration not stated), the growth is 56.4% (inactive).

On to `COc1ccc(-c2ccc(SCC(=O)NCCc3ccc(S(N)(=O)=O)cc3)nn2)cc1`, for which the growth was 86.6% (inactive).

Take `O=C(CCN1C(=O)/C(=C/c2ccc(F)cc2)SC1=S)N1CCOCC1`: the growth was 81.5% (inactive).

Take `Cc1cc2nc3c4ccccc4n(CC4=NCCN4)c3nc2cc1C`: the growth was -85.2% (active).

`Cc1ccc(C(=O)NN2C(=O)/C(=C/C=C/c3ccc([N+](=O)[O-])o3)SC2=S)cc1`: the growth is -76.5% (active).

Consider `Cc1cc2nc3c([nH]c2cc1C)c1ccc(=O)cc1n3CCN(C)C`, for which the growth was 28.4% (inactive).

As to `N/C(=N\c1nc2ccccc2s1)NC(=O)Nc1c(Cl)cccc1Cl`, the growth is 38.8% (inactive).

On to `Brc1ccc(-c2n(Cc3ccc4ccccc4c3)c(-c3ccccc3)c(-c3ccccc3)[n+]2Cc2ccc3ccccc3c2)cc1`, for which the growth is -88.8% (active).

`C=C1CC[C@@H]2[C@]3(C)COC(c4cn[nH]c4-c4ccc(Br)cc4)O[C@@H]3CC[C@@]2(C)[C@@H]1C/C=C1/C(=O)OCC1O` (some centres not stated): the growth is -30.5% (active).

Turning to `COc1ccc(-c2nc3cc(C)ccc3n2CC(=O)N=Nc2c(O)[nH]c3ccc(Br)cc23)cc1`, the growth is -68.6% (active).

On to `CC12CC[C@@H]3[C@]4(C)COC(c5cn[nH]c5-c5cccc(Br)c5)O[C@@H]4CC[C@@]3(C)[C@@H]1CC(C1=CCOC1=O)O2` (some centres not stated), for which the growth was 25% (inactive).

`COc1c(F)ccc(C(=O)Nc2ccc3nc(NC(=O)C4CCCN(S(=O)(=O)c5ccc(C#N)cc5)C4)sc3c2)c1F` (configuration not stated): the growth was 91.6% (inactive).

With `COc1ccc2c(c1)c(-c1cc3nc(-c4cn(C)c5ncccc45)cc(N)n3n1)cn2C`, the growth is -30.6% (active).

On to `CC(=O)c1cc(C(=O)c2ccccc2)n2c1ccc1ccccc12`, for which the growth was 108% (inactive).

Take `COc1ccc2[nH]c(=O)c(CSc3nccc(-c4ccc(OC)c(OC)c4)n3)cc2c1`: the growth was 18.3% (inactive).

With `COc1ccc(NC(=O)Cn2c3c(sc2=O)[C@H]2[C@@H](O)[C@@H](O)[C@H](O)[C@@H]2CS3)cc1`, the growth is 100% (inactive).

As to `C=C1CCC2C3(C)COC(c4cccs4)OC3CCC2(C)C1CC(Sc1ccccc1)C1=CCOC1=O` (configuration not stated), the growth was 79.7% (inactive).

For the molecule `CC1CN(c2oc(-c3ccc([N+](=O)[O-])cc3)nc2C#N)CC(C)O1` (configuration not stated), the growth was 102% (inactive).

Consider `Cc1occc1C(=O)NN1C(=O)/C(=C/C=C/c2ccc([N+](=O)[O-])o2)SC1=S`, for which the growth was 6.62% (active).

As to `N=C1N=C(SCc2nc3ccccc3[nH]2)NC(=O)/C1=C/c1ccc(Cl)cc1`, the growth is 109% (inactive).

On to `O=C(NN1C(=O)/C(=C/C=C/c2ccc([N+](=O)[O-])o2)SC1=S)c1ccccc1O`, for which the growth is -58.2% (active).

As to `COc1ccc(-c2nc3cc(C)ccc3n2CC(=O)N=Nc2c(O)[nH]c3ccc(Cl)cc23)cc1`, the growth was -62.4% (active).

As for `COC1=C[C@]23CCC(=O)N2CCc2cc4c(cc2[C@@H]3[C@@H]1OC(=O)[C@H](C)O)OCO4`, the growth is 7.1% (active).

As for `Cc1sc2c(c1C)C(c1ccc(Cl)cc1)=N[C@@H](CC(=O)NCCCCCNC(=O)COc1ccc(C3CCC(=O)NC3=O)cc1)c1nnc(C)n1-2` (some centres not stated), the growth is 25.7% (inactive).

In the case of `N/C(=N\c1nc2ccccc2s1)NC(=O)Nc1ccc(Cl)cc1Cl`, the growth was -85.4% (active).

With `CC1=C(C#N)C2=NNCC(c3ccccc3)=NN2C(c2ccccc2)=C1`, the growth is 99.3% (inactive).
